Laboratory results published in article PMC8384837, “Expanding the binding specificity for RNA recognition by a PUF domain”.
Residue numbers refer to the chain shown, from its start.

How the values were obtained:
Test in all cases: yeast three-hybrid, YBZ-1, SC-Leu-His + 0.5 mM 3-AT, 4 days
Details in all cases: tags: N-Gal4 AD-HA kept; label: inside an RPR1-promoter hybrid RNA with tandem MS2 sites; ssRNA
[1] = biological target: PUM1 PUF domain R7-LHG (Homo sapiens, UniProt Q14671 828-1176, S1079L;N1080H;E1083G)
Method in brief: (§1)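 Sequencing with Illumina followed PCR amplification of the repeat regions from transformants grown four days on SC-Leu (input) or SC-Leu-His + 0.5 mM 3-AT (selection). The transformants were strain YBZ-1 with a LexA–MS2 coat fusion and a HIS3 reporter, carrying Pumilio-1 PUF domain libraries and matching RNA elements. The interaction score is the log change in variant frequency from input to selection, computed in log2 with a pseudocount of 1 for absent variants.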

[2] = biological target: PUM1 PUF domain R3-WWR (Homo sapiens, UniProt Q14671 828-1176, C935W;R936W;Q939R)
Method in brief: as §1

[3] = biological target: PUM1 PUF domain R3-SEE (Homo sapiens, UniProt Q14671 828-1176, C935S;R936E;Q939E)
Method in brief: as §1

[4] = biological target: PUM1 PUF domain R3-LRT (Homo sapiens, UniProt Q14671 828-1176, C935L;Q939T)
Method in brief: as §1

[5] = biological target: PUM1 PUF domain R3-CRP (Homo sapiens, UniProt Q14671 828-1176, Q939P)
Method in brief: as §1

[6] = biological target: T1, PUM1 PUF domain R6-SWR (Homo sapiens, UniProt Q14671 828-1176, N1043S;Y1044W;Q1047R)
T1 sequence: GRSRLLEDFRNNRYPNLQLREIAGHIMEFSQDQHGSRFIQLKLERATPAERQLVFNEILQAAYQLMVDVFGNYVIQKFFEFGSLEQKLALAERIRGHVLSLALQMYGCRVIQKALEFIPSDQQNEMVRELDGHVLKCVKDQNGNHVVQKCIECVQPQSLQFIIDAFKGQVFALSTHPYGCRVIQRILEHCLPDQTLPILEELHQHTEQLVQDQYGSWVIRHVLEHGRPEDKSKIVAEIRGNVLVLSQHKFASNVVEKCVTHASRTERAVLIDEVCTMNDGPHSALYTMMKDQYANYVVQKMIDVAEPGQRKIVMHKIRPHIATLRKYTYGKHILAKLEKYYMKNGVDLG
Method in brief: as §1

[7] = biological target: PUM1 PUF domain R1-KLS (Homo sapiens, UniProt Q14671 828-1176, S863K;R864L;Q867S)
Method in brief: as §1

[8] = biological target: PUM1 PUF domain R5-GVR (Homo sapiens, UniProt Q14671 828-1176, C1007G;R1008V;Q1011R)
Method in brief: as §1

[9] = biological target: PUM1 PUF domain R5-KFV (Homo sapiens, UniProt Q14671 828-1176, C1007K;R1008F;Q1011V)
Method in brief: as §1

[10] = biological target: PUM1 PUF domain R5-HRG (Homo sapiens, UniProt Q14671 828-1176, C1007H;Q1011G)
Method in brief: as §1

[11] = biological target: PUM1 PUF domain R5-KLH (Homo sapiens, UniProt Q14671 828-1176, C1007K;R1008L;Q1011H)
Method in brief: as §1

[12] = biological target: PUM1 PUF domain R8-RYA (Homo sapiens, UniProt Q14671 828-1176, N1122R;Q1126A)
Method in brief: as §1

[13] = biological target: PUM1 PUF domain R3-DFL (Homo sapiens, UniProt Q14671 828-1176, C935D;R936F;Q939L)
Method in brief: as §1

[14] = biological target: PUM1 PUF domain R5-EHR (Homo sapiens, UniProt Q14671 828-1176, C1007E;R1008H;Q1011R)
Method in brief: as §1

[15] = biological target: PUM1 PUF domain R4-ALS (Homo sapiens, UniProt Q14671 828-1176, N971A;H972L;Q975S)
Method in brief: as §1

[16] = biological target: PUM1 PUF domain R3-CPT (Homo sapiens, UniProt Q14671 828-1176, R936P;Q939T)
Method in brief: as §1

[17] = biological target: T2, PUM1 PUF domain R6-CYT (Homo sapiens, UniProt Q14671 828-1176, N1043C;Q1047T)
T2 sequence: T1 sequence with S216C, W217Y, R220T
Method in brief: as §1

[18] = biological target: PUM1 PUF domain R4-DHR (Homo sapiens, UniProt Q14671 828-1176, N971D;Q975R)
Method in brief: as §1

[19] = biological target: PUM1 PUF domain R4-PFQ (Homo sapiens, UniProt Q14671 828-1176, N971P;H972F)
Method in brief: as §1

[20] = biological target: PUM1 PUF domain R3-GFP (Homo sapiens, UniProt Q14671 828-1176, C935G;R936F;Q939P)
Method in brief: as §1

Question: “GGCUAGAACUAGUGGAUCCCCCGGCGCCCGGCGGCUCGAGCCCGGGUAAGUCUAAAUAGUCUGCAUGCCGCCGGGCGCCAUGCCUGCAGGUCGACUCUAGAAAACAUG” was tested. Which binding signal [1] did it give?
Answer: The binding signal was 3.19 log2 enrichment (interaction score).

Question: With “GGCUAGAACUAGUGGAUCCCCCGGCGCCCGGCGGCUCGAGCCCGGGUAAGUGUAAGUAGUCUGCAUGCCGCCGGGCGCCAUGCCUGCAGGUCGACUCUAGAAAACAUG” as the sequence, how does the binding signal [2] read?
Answer: The binding signal was 5.22 log2 enrichment (interaction score).

Question: And the binding signal [3]?
Answer: Its binding signal is 2.43 log2 enrichment (interaction score).

Question: And the binding signal [4]?
Answer: The binding signal was 4.37 log2 enrichment (interaction score).

Question: And the binding signal [5]?
Answer: The binding signal was 1.62 log2 enrichment (interaction score).

Question: With “GGCUAGAACUAGUGGAUCCCCCGGCGCCCGGCGGCUCGAGCCCGGGUAAGUUUAAAUAGUCUGCAUGCCGCCGGGCGCCAUGCCUGCAGGUCGACUCUAGAAAACAUG” as the sequence, how does the binding signal [1] read?
Answer: Its binding signal is 4.5 log2 enrichment (interaction score).

Question: How did the binding signal [6] turn out when “GGCUAGAACUAGUGGAUCCCCCGGCGCCCGGCGGCUCGAGCCCGGGUAAGUGCAAAUAGUCUGCAUGCCGCCGGGCGCCAUGCCUGCAGGUCGACUCUAGAAAACAUG” was run?
Answer: The binding signal was 7.3 log2 enrichment (interaction score).

Question: With “GGCUAGAACUAGUGGAUCCCCCGGCGCCCGGCGGCUCGAGCCCGGGUAAGUGUAAAUCGUCUGCAUGCCGCCGGGCGCCAUGCCUGCAGGUCGACUCUAGAAAACAUG” as the sequence, how does the binding signal [7] read?
Answer: The binding signal was 3.97 log2 enrichment (interaction score).

Question: For “GGCUAGAACUAGUGGAUCCCCCGGCGCCCGGCGGCUCGAGCCCGGGUAAGUGUUAAUAGUCUGCAUGCCGCCGGGCGCCAUGCCUGCAGGUCGACUCUAGAAAACAUG”, which binding signal [8] is on record?
Answer: Its binding signal is 1.75 log2 enrichment (interaction score).

Question: And the binding signal [9]?
Answer: The binding signal was 6.19 log2 enrichment (interaction score).

Question: And the binding signal [10]?
Answer: The binding signal was 3.89 log2 enrichment (interaction score).

Question: What does the source list for “GGCUAGAACUAGUGGAUCCCCCGGCGCCCGGCGGCUCGAGCCCGGGUAAGUGUCAAUAGUCUGCAUGCCGCCGGGCGCCAUGCCUGCAGGUCGACUCUAGAAAACAUG”?
Answer: binding signal [8]: 5.93 log2 enrichment (interaction score); binding signal [11]: 2.85 log2 enrichment (interaction score); binding signal [9]: 5.97 log2 enrichment (interaction score); binding signal [10]: 1.78 log2 enrichment (interaction score)

Question: With “GGCUAGAACUAGUGGAUCCCCCGGCGCCCGGCGGCUCGAGCCCGGGUAAGCGUAAAUAGUCUGCAUGCCGCCGGGCGCCAUGCCUGCAGGUCGACUCUAGAAAACAUG” as the sequence, how does the binding signal [12] read?
Answer: The binding signal was 6.7 log2 enrichment (interaction score).

Question: For “GGCUAGAACUAGUGGAUCCCCCGGCGCCCGGCGGCUCGAGCCCGGGUAAGUGUAAAUAGUCUGCAUGCCGCCGGGCGCCAUGCCUGCAGGUCGACUCUAGAAAACAUG”, which binding signal [13] is on record?
Answer: Its binding signal is 2.6 log2 enrichment (interaction score).

Question: What about the binding signal [2] of the same sequence?
Answer: The binding signal was 0.59 log2 enrichment (interaction score).

Question: What about the binding signal [9] of the same sequence?
Answer: The binding signal was 3.95 log2 enrichment (interaction score).

Question: And the binding signal [14]?
Answer: Its binding signal is 3.38 log2 enrichment (interaction score).

Question: What about the binding signal [15] of the same sequence?
Answer: Its binding signal is 4.11 log2 enrichment (interaction score).

Question: And the binding signal [10]?
Answer: Its binding signal is 0.26 log2 enrichment (interaction score).

Question: And the binding signal [16]?
Answer: The binding signal was 2.54 log2 enrichment (interaction score).

Question: What about the binding signal [5] of the same sequence?
Answer: The binding signal was 4.84 log2 enrichment (interaction score).

Question: And the binding signal [6]?
Answer: Its binding signal is 8.07 log2 enrichment (interaction score).

Question: For “GGCUAGAACUAGUGGAUCCCCCGGCGCCCGGCGGCUCGAGCCCGGGUAAGUGAAAAUAGUCUGCAUGCCGCCGGGCGCCAUGCCUGCAGGUCGACUCUAGAAAACAUG”, which binding signal [17] is on record?
Answer: The binding signal was 3.1 log2 enrichment (interaction score).

Question: With “GGCUAGAACUAGUGGAUCCCCCGGCGCCCGGCGGCUCGAGCCCGGGUAAGUGUAUAUAGUCUGCAUGCCGCCGGGCGCCAUGCCUGCAGGUCGACUCUAGAAAACAUG” as the sequence, how does the binding signal [18] read?
Answer: The binding signal was 4.76 log2 enrichment (interaction score).

Question: What about the binding signal [19] of the same sequence?
Answer: The binding signal was 5.54 log2 enrichment (interaction score).

Question: With “GGCUAGAACUAGUGGAUCCCCCGGCGCCCGGCGGCUCGAGCCCGGGUAAGUGUACAUAGUCUGCAUGCCGCCGGGCGCCAUGCCUGCAGGUCGACUCUAGAAAACAUG” as the sequence, how does the binding signal [18] read?
Answer: The binding signal was 6.79 log2 enrichment (interaction score).

Question: What does the source list for “GGCUAGAACUAGUGGAUCCCCCGGCGCCCGGCGGCUCGAGCCCGGGUAAGUGUAAUUAGUCUGCAUGCCGCCGGGCGCCAUGCCUGCAGGUCGACUCUAGAAAACAUG”?
Answer: binding signal [2]: 3.35 log2 enrichment (interaction score); binding signal [4]: 1.36 log2 enrichment (interaction score); binding signal [20]: 4.82 log2 enrichment (interaction score); binding signal [16]: 1.02 log2 enrichment (interaction score); binding signal [5]: 1.1 log2 enrichment (interaction score)
